# According to PubChem BioAssay AID504848 (National Center for Advancing Translational Sciences (NCATS), 2011):
# About 1,400 (61%) of roughly 2,300 compounds were called active. Inconclusive results (about 29%) are left out. Calls come from the whole dose curve; as a rule, active = well fitted inhibition curve with a large enough effect; inconclusive = small, poorly fitted or top-dose-only effect, or effect the other way; inactive = no such curve, though single readings can be large or run the other way. The set was probably picked from earlier hits. Some of the results follow.
# Assay: Confirmation screen for delayed death inhibitors of the malarial parasite plastid, 96 hour incubation; note: nearly all actives have a fitted effect of over 60% in size
# Details: P. falciparum luciferase growth in erythrocytes; series mostly up to 28.7 µM; activity change, negative = inhibition: at the top concentration
# Excerpt: The goal of this screen is to discover new antimalarial compounds that act by inhibiting the development of the apicoplast in the malarial parasite Plasmodium falciparum. The biochemical processes that make this organelle essential for erythrocytic stage parasites are not well understood. However, antibiotics, such as azithromycin and tetracycline, which target the apicoplast translational machinery, have a potent antimalarial effect. […] We have developed a cell-based assay that measures parasite growth based on the expression of an integrated copy of a firefly luciferase reporter. To detect small molecules that cause this "delayed death phenotype, erythrocytes infected with the luciferase-expressing parasites were incubated with compounds for either one or two generations, corresponding to 48 and 96 hours, respectively. Compounds that inhibit parasite growth in the second generation, but not the first, should be enriched in antimalarials that target the apicoplast. Growth inhibition is detected by a decrease in luciferase activity. MLPCN Grant: R21 NS059500 Assay Provider: David Fidock and Eric Ekland, Columbia University Keywords: NIH Roadmap, MLPCN, MLI, MLSMR, qHTS, NCGC, qHTS, malaria, luciferase, viability
# Four microliters of culture medium (RPMI 1640 with 0.5% w/v Albumax (GIBCO), 24 mM sodium bicarbonate and 10 ug/mL gentamycin) were dispensed by a Multi-drop Combi into white solid 1536-well plates (Grenier) and 23 nL compound was added by a pin tool. Four microliters of infected erythrocytes (2% hematocrit, 0.1% parasitemia final concentration) in culture medium were dispensed and the plates incubated for 96 hours at 37 C in 5% CO2. Two microliters of luciferase detection reagent was added and luminescence was detected by a ViewLux (PerkinElmer) reader
# % is set by controls: 0 for no effect and ±100 for the full control effect; potency is the fitted concentration of half-maximal effect.
SMILES,Potency,"activity change, negative = inhibition"
O=C(CCCO)NNc1c2ccccc2nc2ccccc12,6.31 µM (active),–
COc1cc(OC)c2c(-c3cccc(-c4cccc(N)c4)c3)cc(=O)oc2c1,10 µM (active),–
COc1ccc(C(=O)NC2CCCc3c2cnn3-c2cccc(C)c2C)o1 (configuration not stated),12.6 µM (active),–
O=S1(=O)Nc2c(ccc3cccnc23)-c2ccccc21,1.58 µM (active),–
COC(=O)[C@@]12CCCN1[C@H](c1ccc(-c3cccc(Cl)c3)c(OC)c1)[C@H]1C(=O)N(C)C(=O)[C@H]12,1.12 µM (active),–
COC(=O)COc1ccc2c(=O)c(-c3ccccc3OC)coc2c1,–,-27.7% (inactive)
CCCCN(C)C(=O)C1CCC(CNS(=O)(=O)c2ccc3c(c2)CC(C)N3C(=O)C2CC2)CC1 (configuration not stated),5.62 µM (active),–
CN1c2ccccc2C(C)(C)C12CC(c1ccc(S(=O)(=O)N3CCCCC3)cc1)=NO2 (configuration not stated),5.01 µM (active),–
COc1cc(O)cc(O)c1C(=O)/C=C/c1ccccc1,11.2 µM (active),–
CC(C)(C)NC(=O)CSc1nnc(-c2ccccc2)c(-c2ccccc2)n1,14.1 µM (active),–
COc1ccc2c(c1OC)C(=O)OC2Nc1nc(-c2ccccc2)cs1 (configuration not stated),–,-104% (inactive)
O=[N+]([O-])c1c(Nc2ccccc2O)cc(Cl)c2nonc12,3.55 µM (active),–
CCOc1ccc(Cl)cc1C1=CC(=O)C[C@H](c2ccc(OC)cc2)C1,12.6 µM (active),–
O=C(c1ccsc1)N1CCCC(N2CCN(c3cccc(C(F)(F)F)c3)CC2)C1 (configuration not stated),12.6 µM (active),–
O=C(Nc1nc(-c2ccccn2)cs1)C1COc2ccccc2O1 (configuration not stated),6.31 µM (active),–
Cc1ccc(-c2csc(N/N=C/c3ccco3)n2)c(C)c1,14.1 µM (active),–
S=c1[nH]nc(-c2ccccc2)n1/N=C/c1ccc(-c2ccccc2Cl)o1,–,-28.5% (inactive)
N#Cc1c(SCC(=O)Nc2ccc(C(F)(F)F)cc2)sc2c(O)cc(=O)[nH]c12,0.0891 µM (active),–
COc1ccc2c(CC(=O)OCC(=O)Nc3cccc(S(N)(=O)=O)c3)coc2c1,–,-6.15% (inactive)
CC(C)C[C@H](NC(=O)c1nc[nH]c1C(=O)N1CCN(C(=O)OC(C)(C)C)CC1)C(=O)OC(C)(C)C,15.8 µM (active),–
CC(C)(C)OC(=O)[C@H](Cc1ccccc1)NC(=O)c1nc[nH]c1C(=O)N1CCN(C(=O)OC(C)(C)C)CC1,12.6 µM (active),–

SMILES,Potency,"activity change, negative = inhibition"
CCOc1ccc(CN2CCN(Cc3ccc4cc(F)ccc4n3)CC2CCO)cc1 (configuration not stated),14.1 µM (active),–
O=C(CCl)N1CCN(CC(=O)N2CCCC2)CC1,14.1 µM (active),–
COc1ccc(/C=C/C(=O)c2ccc(NS(=O)(=O)c3ccc(C)cc3)cc2)cc1O,7.08 µM (active),–
CCc1ccc(-c2cc(C)no2)cc1S(=O)(=O)NCc1ccco1,12.6 µM (active),–
COc1cnc(-c2ccccn2)nc1Oc1ccc(C(C)(C)C)cc1,2.51 µM (active),–
CC(C)(C)NC(=O)[C@H]1CN(Cc2cccnc2)CCN1C[C@@H](O)C[C@@H](Cc1ccccc1)C(=O)N[C@H]1c2ccccc2C[C@H]1O,3.98 µM (active),–
O=S(=O)(CC(CN1CCCCC1)N1CCCCC1)c1ccccc1 (configuration not stated),7.94 µM (active),–
CCN1C/C(=C/c2ccc(OC)c(O)c2)C(=O)/C(=C/c2ccc(OC)c(O)c2)C1,14.1 µM (active),–
CCOc1ccc2c(c1)C(N(CCN1CCOCC1)C(=O)Nc1ccccc1)CC(C)(C)O2 (configuration not stated),10 µM (active),–
COc1ccccc1NC(=S)NCc1cccs1,–,-10.1% (inactive)
CCn1c(SCC(=O)Nc2ccc(C)cc2)nc2sc3c(c2c1=O)CCN(C)C3,0.708 µM (active),–
CN(CCC#N)C(=O)COC(=O)c1ccc2[nH]c3c(c2c1)CCCC3,–,-21.3% (inactive)
CSC1=NC(C)(C)C=C(/C=C/c2ccc(Cl)cc2)N1,4.47 µM (active),–
O=C(CCc1ccccc1)NNC(=O)c1ccccn1,6.31 µM (active),–
S=C(Nc1ccccc1Cl)N(Cc1ccccc1)Cc1cccnc1,11.2 µM (active),–
Cc1ccc2c(c1)C1CC(C)(O2)N(c2cccc(C(=O)N3CCN(c4ccccn4)CC3)c2)C(=O)N1 (configuration not stated),12.6 µM (active),–
O=C(Nc1ccccc1N1CCOCC1)c1cccc(S(=O)(=O)N2CCOCC2)c1,11.2 µM (active),–
CCCc1cc(C(=O)N2CCCC(N3CCN(c4ccccc4F)CC3)C2)n(C)n1 (configuration not stated),10 µM (active),–
C[C@@H](CN1C2=NC[C@H](Cc3ccc(O)cc3)N2C[C@H]1Cc1ccc(O)cc1)NC(=O)CCC1CCCCC1,5.62 µM (active),–
CC(=O)N1/C(=C/c2ccc(N(C)C)cc2)C(=O)c2ccccc21,0.282 µM (active),–
CC(=O)N(C)C1=C(N2CCOCC2)C(=O)c2ccccc2C1=O,0.0355 µM (active),–

SMILES,Potency,"activity change, negative = inhibition"
O=C(NCc1ccccc1)C1=C[C@@H](c2coc3ccccc3c2=O)C[C@@H](OCc2ccc(CO)cc2)O1,7.08 µM (active),–
CC(C)c1ccc(C(=O)Nc2nnc(S(=O)(=O)N3CCOCC3)s2)cc1,12.6 µM (active),–
Cn1c(CCN2CCCC2)nc2cc(NS(=O)(=O)c3ccccc3)ccc21,3.55 µM (active),–
COc1ccc2cc3[n+](cc2c1OC)CCc1cc2c(cc1-3)OCO2,0.501 µM (active),–
CCC1OC(=O)C[C@@H](O)[C@H](C)[C@@H](OC2OC(C)CC(N(C)C)C2O)[C@@H](CC=O)C[C@@H](C)C(=O)/C=C/[C@]2(C)OC2C1C (some centres not stated),1.78 µM (active),–
CCc1ccc(C2c3[nH]c4ccccc4c3CCN2C(=O)c2cc(C)nn2C)cc1 (configuration not stated),3.55 µM (active),–
CC1(C)COC(/C=C/c2cccc([N+](=O)[O-])c2)=N1,8.91 µM (active),–
O=C(O)CCc1ccc(-c2ccccc2)n1-c1ccc(C(=O)O)cc1,–,0.286% (inactive)
COc1cccc(NC(=O)CSc2ccc3nnc(CCNC(=O)c4ccccc4)n3n2)c1,–,-98.6% (inactive)
Nc1ccccc1C#CC(=O)c1ccccc1,14.1 µM (active),–
CC(C)N1C/C(=C/c2ccsc2)C(=O)/C(=C/c2ccsc2)C1,5.62 µM (active),–
COc1ccc(Cl)cc1NC(=O)C(C)NC(c1ccccc1)c1ccccc1 (configuration not stated),5.62 µM (active),–
O=C(Cn1c(=O)c(=O)n(Cc2ccccc2)c2ccc(Cl)cc21)Nc1cccc(F)c1,12.6 µM (active),–
Cc1nc(-c2ccccn2)sc1C(=O)Nc1ccc(Cl)c(Cl)c1,–,-23% (inactive)
O=C(c1ccc(OC2CCN(Cc3ccccc3OC(F)F)CC2)cc1)N1CCCC1,2.51 µM (active),–
CC(C)(C)C1C/C(=C/c2ccccn2)C(=O)/C(=C/c2ccccn2)C1 (configuration not stated),0.158 µM (active),–
COC(=O)c1c(NC(=O)c2cccc(N3C(=O)CCC3=O)c2)sc2c1CCN(C(C)=O)C2,11.2 µM (active),–
CNC(=S)N(CCc1c(C)[nH]c2ccc(Cl)cc12)Cc1cccnc1,12.6 µM (active),–
NC(=O)COc1ccc(NC(=O)CC23CC4CC(CC(C4)C2)C3)cc1,11.2 µM (active),–
CCCSCCCNC(=O)c1ccccc1NC(=O)C1=CSCCO1,12.6 µM (active),–
